Data as given in PubChem BioAssay AID651821 (The Scripps Research Institute Molecular Screening Center, 2012).
The campaign covered roughly 370,000 compounds. About 4,700 (1.3%) were called active.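 Rule for the calls: active = inhibition above the plate cutoff, the mean of all test compounds on that plate plus 3 SD (cut at about 35% in these data); inactive = the rest.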 What follows is part of a selection rich in actives, with near analogues and random picks from the rest.

Test: small molecules binding CAG repeat RNA – biochemical, fluorescence, primary screen (AID 651821);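 note: 0% = DMSO alone and 100% = 100 µM mitoxantrone as full dye displacement; higher means more dye released from RNA so lower well fluorescence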
Conditions: r(CAG) RNA repeat, TO-PRO-1 dye displacement fluorescence; at 3 µM; active compounds read high

| Structure (SMILES) | inhibition |
| --- | --- |
| Cc1cccc(OCC(=O)NC2CC(C)(C)NC(C)(C)C2)c1 | 0.76% (inactive) |
| Cc1ccc(Nc2nc(-c3ccc(O)cc3O)cs2)nc1 | 36.2% (active) |
| COc1ccc(CN2C(CC(=O)Nc3cccnc3)c3ccc(C(F)(F)F)cc3S2(=O)=O)cc1 (stereo not drawn) | 1.65% (inactive) |
| Cc1c(-c2ccccc2)n[nH]c1C(=O)N=Nc1c(O)[nH]c2ccccc12 | 36.8% (active) |
| CCOC(=O)c1csc(NC(=O)Nc2cccc(OC)c2)n1 | 61.3% (active) |
| CCOc1ccc(-c2n[nH]c(=S)n2/N=C/c2cc3c(cc2[N+](=O)[O-])OCO3)cc1 | 4.13% (inactive) |
| C#CCCN([C@H](C(=O)OC)C(C)C)S(=O)(=O)c1ccc(F)cc1Br | 2.16% (inactive) |
| Cc1cc2nc(-c3ccc(F)cc3)c(Cc3ccsc3)n2c(C)c1Br | 5.76% (inactive) |
| CCOc1ccccc1Nc1nnc(SCc2ccc(C(=O)OC)o2)s1 | 0.96% (inactive) |
| O=C(COC(=O)c1ccc(Oc2ccccc2)cc1)Nc1nnc(-c2ccccc2)o1 | 39.7% (active) |
| Cc1cc(Br)cn2c(Cc3cccc(F)c3)c(-c3cccc(Br)c3)nc12 | 48.4% (active) |
| COc1cc(/C=C/C(=O)OCC(=O)NC(=O)NCc2ccccc2)ccc1OCC#N | -3.56% (inactive) |
| COC(=O)[C@]1(Cc2ccccc2)NC=C(C(=O)c2ccccc2)[C@@H]1c1cccc(OC)c1 | 4.57% (inactive) |
| COC(=O)c1c(C)oc2ccc(N(C(=O)Oc3ccccc3)S(=O)(=O)c3ccccc3)cc12 | 5.17% (inactive) |
| Cc1cc(NC(=O)COC(=O)/C=C/c2ccc(C)o2)no1 | -0.62% (inactive) |
| COC(=O)c1ccc(CSc2nnc(NC(C)C)s2)cc1 | -4.56% (inactive) |
| Cc1ccnc(NS(=O)(=O)c2ccc(NC(=O)c3ccc(S(=O)(=O)N4CCOCC4)cc3)cc2)n1 | 12.3% (inactive) |
| CCc1ccccc1NC(=O)CSc1nnc(-c2cccs2)o1 | -0.17% (inactive) |
| Cc1ccc(S(=O)(=O)N2[C@@H](c3cccc(Cl)c3)C(C(=O)O)=CC[C@H]2c2ccc(Cl)c(Cl)c2)cc1 | 25.1% (inactive) |
| CCSc1nsc(NC(=O)Nc2cccc(C(C)=O)c2)n1 | 62.7% (active) |
| COc1ccc(C(=O)c2c(C)oc3cc([N+](=O)[O-])c(O)c([N+](=O)[O-])c23)cc1 | 24.7% (inactive) |
| COc1ccc(-n2c(SCC(=O)NC3CCCC3)nnc2-c2ccncc2)cc1 | 3.34% (inactive) |
| Cc1ccc(S(=O)(=O)N2C[C@H]3C(=O)C[C@@H](c4cccc5ccccc45)N(S(=O)(=O)c4ccc(C)cc4)[C@H]3C[C@H]2c2ccc(Cl)cc2)cc1 | 13.6% (inactive) |
| N#Cc1c(NC(=O)C2CCCO2)sc2c1CCCCC2 (stereo not drawn) | -2.89% (inactive) |
| O=C(NCCc1c[nH]c2ccccc12)OCc1cn(-c2c(F)cccc2F)nn1 | 0.36% (inactive) |
| CCOc1ccc(N/C(N)=N/c2nc(C)c(C)c(=O)[nH]2)cc1 | 1.99% (inactive) |
| CN(Cc1ccccc1)CC(O)COc1ccc(CNCc2cc3ccccc3s2)cc1 (stereo not drawn) | -2.3% (inactive) |

| Structure (SMILES) | inhibition |
| --- | --- |
| CC(C(=O)Nc1ccc(O)c(C(=O)O)c1)N1C(=O)/C(=C/c2cccs2)SC1=S (stereo not drawn) | 87.5% (active) |
| Nc1nc2c(ncn2[C@@H]2O[C@H](C(=O)N[C@@H](Cc3ccccc3)C(=O)NCc3ccccc3)[C@@H](O)[C@H]2O)c(=O)[nH]1 | 3.57% (inactive) |
| C=CS(=O)(=O)N(Cc1nnn(Cc2ccccc2)c1Br)[C@H](C(=O)OC)C(C)C | -1.47% (inactive) |
| Cc1cccc(C)c1NC(=O)C(c1ccc(C(F)(F)F)cc1)n1c(=O)c(-c2ccco2)nc2ccccc21 (stereo not drawn) | 34.8% (active) |
| CCCCN1C(=O)/C(=C2/C=CC=CN2C)SC1=S | -1.7% (inactive) |
| COC(=O)c1scc(C)c1NC(=O)CSc1ccc(Cl)cc1 | -5.15% (inactive) |
| O=C(O)C(=Cc1ccccc1[N+](=O)[O-])c1ccccc1 | -2.74% (inactive) |
| Cc1cc(NCCc2c[nH]c3ccccc23)ccc1Oc1cccnc1 | 7.17% (inactive) |
| Cc1cc(Br)cn2c(Cc3ccccc3C(F)(F)F)c(-c3ccc(Cl)cc3)nc12 | 11.8% (inactive) |
| O=C(CN1C(=O)NC(Cc2c[nH]c3ccccc23)C1=O)Nc1ccccc1C(F)(F)F (stereo not drawn) | 2.5% (inactive) |
| CN(CCc1ccccc1)C(=O)Cn1nc(-c2ccccc2)ccc1=O | -2.33% (inactive) |
| CN(C)S(=O)(=O)c1cccc(C(=O)N/N=C\c2ccco2)c1 | 3.29% (inactive) |
| Cc1ccc(-n2ncc3c(Nc4cccc(C(=O)O)c4)ncnc32)cc1 | 40.9% (active) |
| O=c1c(-c2ccc3c(c2)OCCO3)c(C(F)(F)F)oc2cc(O)cc(O)c12 | 22.9% (inactive) |
| Cc1ccccc1NC(=O)COC(=O)c1ccc(Sc2ncn[nH]2)c([N+](=O)[O-])c1 | 6.52% (inactive) |
| O=C(O)c1[nH]c2ccccc2c1C(c1cccc(O)c1)c1c(C(=O)O)[nH]c2ccccc12 | 61.1% (active) |
| COC(=O)[C@]12C[C@H](CC(=O)NCC34CC5CC(CC(C5)C3)C4)C(=O)N(Cc3ccc(Cl)cc3Cl)C1=C[C@H](COCc1ccccc1)O[C@@H]2C | 10.5% (inactive) |
| CN(Cc1ccccc1)S(=O)(=O)c1nnc(NC(=O)c2ccccc2F)s1 | 54.3% (active) |
| CCOc1ccccc1NS(=O)(=O)c1c[nH]c(C(=O)OC)c1 | -0.7% (inactive) |
| CCOc1ccc2ccccc2c1/C=N/NC(=O)c1c(C)cc(C)[nH]c1=O | 0.65% (inactive) |
| O=S(=O)(Nc1ccc2ccccc2c1)N1CCCCC1 | 4.05% (inactive) |
| O=C1CC(c2ccccc2)=NN1c1ccc([N+](=O)[O-])cc1 | 45.5% (active) |
| O=C(CSc1nnc(-c2ccncc2)n1-c1ccc(Cl)cc1)Nc1ccc(C(=O)O)cc1 | 3.19% (inactive) |
| CC[C@H](NC(=O)[C@H](Cc1ccccc1)NC(=O)[C@H]1O[C@@H](n2cnc3c(=O)[nH]c(N)nc32)[C@H](O)[C@@H]1O)c1ccccc1 | 14.3% (inactive) |
| C[C@@H]1ON(C)[C@H]2C[C@H]3c4[nH]c5cccc(-c6ccc7c(c6)OCO7)c5c4CCN3C[C@@H]12 | 6.14% (inactive) |
| CCOC(=O)[C@]12CCCC=C1N(Cc1ccc(OC)cc1)C(=O)[C@@H]2CC(=O)N1CCOCC1 | -1.51% (inactive) |
